Test results taken from PubChem BioAssay AID1159580 (chemical genetic matrix, 2015).
Several values for one entry are separate records, joined by “and”; a condition that tells them apart may be missing. Equal entries are not always repeated. In all, about 5,500 compounds went through this assay and about 2,000 (36%) were called active. About 18% were inconclusive and are not listed. Cut-off read from the data, not from the text of the source: active = normalized growth mostly below about 0.91 (no sharp cut-off); inconclusive = no clear call, values can overlap the other calls; inactive = mostly above about 0.92. Some of the results follow.

Experiment: chemical genetic growth profiling, strain panel (AID 1159580);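 note: tested at 20 µM; growth read once vehicle control cultures reached saturation at 30 °C; 1 = growth at the plate median or of vehicle wells; lower values mean less growth of the strain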
Settings: S. cerevisiae deletion strains, growth OD

Measured: normalized growth

COC1=CC23CCCN2CCc2cc4c(cc2C3C1O)OCO4 (stereo not drawn)
inactive: locus YAL013W, strain DEP1, hits give low values 1.01 | locus YAL021C, strain ccr4, hits give low values 1.02 | locus YAL026C, strain drs2, hits give low values 1.03 | locus YAL030W, strain snc1, hits give low values 1.02 | locus YBL061C, strain skt5, hits give low values 1.03 | locus YBR009C, strain hhf1, hits give low values 1.04 | locus YBR021W, strain FUR4, hits give low values 1.01 | locus YBR023C, strain chs3, hits give low values 1.05 | locus YBR171W, strain sec66, hits give low values 1.06 | locus YBR229C, strain ROT2, hits give low values 1.01 | locus YBR231C, strain swc5, hits give low values 1.02 | locus YBR279W, strain paf1, hits give low values 1.03 | locus YCL011C, strain gbp2, hits give low values 1.02 | locus YCL016C, strain dcc1, hits give low values 1.03 | locus YCL029C, strain bik1, hits give low values 1.01 | locus YCL061C, strain MRC1, hits give low values 1.03 | locus YCL069W, strain vba3, hits give low values 1.02 | locus YCR088W, strain abp1, hits give low values 1.03 | locus YDL005C, strain med2, hits give low values 1.02 | locus YDL035C, strain GPR1, hits give low values 0.995 | locus YDL040C, strain nat1, hits give low values 1.02 | locus YDL074C, strain BRE1, hits give low values 1.04 | locus YDL101C, strain DUN1, hits give low values 1 | locus YDL185W, strain tfp1, hits give low values 1.01 | locus YDL192W, strain arf1, hits give low values 1 | locus YDR001C, strain nth1, hits give low values 1.02 | locus YDR069C, strain doa4, hits give low values 1.04 | locus YDR101C, strain arx1, hits give low values 1.01 | locus YDR137W, strain rgp1, hits give low values 1.05 | locus YDR150W, strain NUM1, hits give low values 1.01 | locus YDR159W, strain sac3, hits give low values 1.04 | locus YDR162C, strain NBP2, hits give low values 1.01 | locus YDR195W, strain ref2 1.01 | locus YDR297W, strain sur2, hits give low values 1.02 | locus YDR318W, strain mcm21, hits give low values 0.987 | locus YDR334W, strain swr1, hits give low values 1.03 | locus YDR335W, strain msn5, hits give low values 1.03 | locus YDR388W, hits give low values 1.01 | locus YDR392W, strain spt3, hits give low values 0.971 | locus YDR502C, strain sam2, hits give low values 0.995 | locus YEL003W, strain gim4, hits give low values 1.02 | locus YEL037C, strain rad23, hits give low values 1.02 | locus YEL061C, strain CIN8 (second series), hits give low values 1.02 | locus YEL061C, strain CIN8, hits give low values 1.01 | locus YER015W, strain faa2, hits give low values 1.02 | locus YER016W, strain bim1, hits give low values 1.02 | locus YER110C, hits give low values 1.01 | locus YER111C, strain swi4, hits give low values 1.03 | locus YER155C, strain BEM2 (second series), hits give low values 1.04 | locus YER155C, strain BEM2, hits give low values 1 | locus YER167W, strain BCK2, hits give low values 1 | locus YFR010W, strain ubp6, hits give low values 1.03 | locus YGL078C, strain dbp3, hits give low values 0.997 | locus YGL086W, strain mad1, hits give low values 1.03 | locus YGL167C, strain pmr1, hits give low values 1.03 | locus YGL173C, strain kem1, hits give low values 1.04 | locus YGL227W, strain vid30, hits give low values 1.02 | locus YGL240W, strain doc1, hits give low values 1.04 | locus YGL248W, strain PDE1, hits give low values 0.988 | locus YGL253W, strain hxk2, hits give low values 1.03 | locus YGR078C, strain PAC10, hits give low values 1 | locus YGR135W, strain pre9, hits give low values 0.986 | locus YGR229C, strain SMI1, hits give low values 1 | locus YGR252W, strain gcn5, hits give low values 0.952 | locus YHR013C, strain ard1, hits give low values 1.04 | locus YHR027C, strain rpn1, hits give low values 1.06 | locus YHR030C, strain SLT2, hits give low values 1.01 and 0.963 | locus YHR079C, strain IRE1 (second series), hits give low values 1.01 | locus YHR079C, strain IRE1, hits give low values 0.967 | locus YHR094C, strain hxt1, hits give low values 1.01 | locus YHR129C, strain ARP1, hits give low values 1.01 | locus YHR142W, strain chs7, hits give low values 1.05 | locus YHR200W, strain rpn10, hits give low values 1.01 | locus YIL066C, strain RNR3, hits give low values 1.01 | locus YIL073C, strain SPO22, hits give low values 1.04 | locus YIL125W, strain kgd1, hits give low values 1.01 | locus YIR030C, strain dcg1, hits give low values 1.01 | locus YJL092W, strain hpr5, hits give low values 1.02 | locus YJL095W, strain BCK1 (second series), hits give low values 1.02 | locus YJL095W, strain BCK1, hits give low values 0.983 and 0.975 | locus YJL115W, strain asf1, hits give low values 1.01 | locus YJL129C, strain trk1, hits give low values 1.03 | locus YJL134W, strain LCB3, hits give low values 1.01 | locus YJL154C, strain vps35, hits give low values 1.02 | locus YJL164C, strain tpk1, hits give low values 1.03 | locus YJL166W, strain qcr8, hits give low values 1.03 | locus YJL168C, strain set2, hits give low values 1 | locus YJL187C, strain SWE1 (second series), hits give low values 1
